According to the supplement of paper PMC6555819:

How the values were obtained:
Assay in all cases: PBM binding z-score (relative to random genomic background probes); higher = stronger binding; sequences stand for … in GC…GCGATTGACAGCGTAGAATGAAGG
[1] = test system: RARb homodimer (NR concentration 270 nM)
How it was run: (§1)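 The probes on custom Agilent 4×180K protein-binding microarrays were double-stranded, with 34-nt variable regions bearing direct-repeat seeds, single-nucleotide variants, half-site ablations and random human genomic background sequences. Incubation lasted 1 h with ligand-free nuclear receptor dimers in PBS pH 7.4, 2% milk, 0.02% Triton X-100, 1 mM DTT, 0.2 mg/mL BSA and 0.4 mg/ml salmon testes DNA. Antibodies against each partner (one per run) detected bound dimers, and fluorescence scans were regression-normalized. Binding z-scores take the random background probes as reference.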

[2] = test system: RARg:RXRa (NR concentration 270 nM, RXRa partner concentration 90 nM)
How it was run: as §1

[3] = test system: RARg homodimer (NR concentration 270 nM)
How it was run: as §1

[4] = test system: RXRa DBDmut IVT, anti-RXR (DBD mutation: RXRa K156A/R161A, NR concentration 90 nM)
How it was run: as §1

[5] = test system: RXRa homodimer (NR concentration 180 nM)
How it was run: as §1

[6] = test system: THRa:RXRa (NR concentration 90 nM, RXRa partner concentration 90 nM)
How it was run: as §1

[7] = test system: THRa homodimer (NR concentration 90 nM)
How it was run: as §1

[8] = test system: VDR homodimer (NR concentration 270 nM)
How it was run: as §1

Row | Sequence | PBM binding z-score [1] | PBM binding z-score [2] | PBM binding z-score [3] | PBM binding z-score [4] | PBM binding z-score [5] | PBM binding z-score [6] | PBM binding z-score [7] | PBM binding z-score [8]
1 | AGAACGAAGGCAATGAGTTGATAGCACGGGTGGC | -1.03 | -0.228 | -0.122 | -0.299 | -0.105 | -0.732 | -1.11 | -0.223
2 | CCGACTGGGGCATGGTTACCATAACGCACAGCCA | -0.189 | -0.0426 | 0.399 | -0.99 | -0.131 | -0.641 | -0.739 | -0.781
3 | CCTATTAGTTGACCATAAGGGCATCCGAAGCTCG | 1.78 | 1.12 | 1.02 | 0.721 | 0.568 | 1.89 | 1.35 | 1.26
4 | CTACCAAGGTGAATAAGGTCGTTGATTACTATTC | 2.05 | 1.54 | 1.21 | 1.38 | 1.71 | 3.6 | 2.67 | 2.68
5 | CAAACTAGGTCAAGGACAGTGAATCTCCGCACGC | 3.29 | 3.69 | 4.39 | 1.7 | 2.79 | 3.27 | 2.33 | 0.901
6 | TCTGCTCGGTCAGTTGGTCAGCTAACGAGCTGCC | 1.35 | 0.987 | 1.71 | -0.175 | -0.299 | -0.381 | -0.999 | -0.918
7 | CGTACTAGGTCAAGGACAGTGAATCTCCGCACGC | 3.14 | 3.81 | 4.64 | 1.21 | 2.53 | 3.22 | 2.42 | 0.444
8 | ATCGAAAGGTCGAGGGGAGTATAGAGAAAGGGAA | 2.84 | 4.18 | 4.21 | 1.4 | 3.94 | 2.05 | 0.272 | 0.958
9 | AGTCAAAGTTCAGGACGAGGTAACGTGAAGCACG | 1.95 | 4.86 | 4.39 | 2.8 | 3.03 | 3.97 | 1.65 | 1.62
10 | CCTCGGAGGACAGAAGGTGAGAGCTGTCCGCTTT | 1.05 | 0.543 | 0.503 | -0.26 | -0.253 | 0.747 | -0.514 | -0.603
11 | TCTGCTAGGTCAGTTGGTCATCTAACGAGCTGCC | 2.81 | 2.87 | 3.99 | 0.589 | 1.25 | 1.63 | 0.119 | -0.506
12 | TCTATTAGTTGAAGAGCAACCGACGAGTCCGTTT | -0.385 | -0.11 | -0.0161 | 1.36 | 0.301 | -0.14 | -0.463 | 1.23
13 | TCTAGTTAGTCACGGAGGTCACACACGACGGGTA | 3.95 | 3.7 | 3.44 | 1.24 | 4.28 | 3.56 | 2.59 | 1.97
14 | AGTCAAAGTTCAGGACGAGGTAACGAAAAGCACG | 2.94 | 4.74 | 4.62 | 2.71 | 3.34 | 3.75 | 1.77 | 2.11
15 | TTTAGTTGGTCACGGAGGTCACACACGACGGGTA | 4.52 | 5.05 | 5.2 | 0.387 | 4.87 | 3.75 | 3.15 | 3.7
16 | ACTAGTTGGTCAGCTGAGGTCACAGACAATTCGG | 4.19 | 4.16 | 3.84 | 1.15 | 4.37 | 4.99 | 5.44 | 2.9
